Our source for the outcome and AC50 values is PubChem BioAssay (EPA / NIEHS).

Each structure is given as a SMILES string. Several values for one entry are separate records, joined by “and”; a condition that tells them apart may be missing. Equal values may be shown once. Activity calls are given as the source filed them. Rule for the calls: active = hit-call score of the fitted dose curve at least 0.9, where 1 is the maximum; inactive = score below 0.9.

The experiment can be described thus: CCTE_Shafer_MEA_dev_interburst_interval_mean: CCTE's Neural Network Formation Assay for Mean Interburst Interval, Shafer Lab (AID 2284046). Here is the method: CCTE_Shafer_MEA_dev assay is conducted using Axion Biosystems 48 well microelectrode array (MEA) plates and Maestro recording system. Each well of the MEA plate contains a grid of 16 microelectrodes embedded in the culture surface. Electrically active cells, such as neurons, can be cultured over the electrodes, and electrical activity in these cells can be recorded extracellularly. The spontaneous firing of neurons is captured from each electrode on a microsecond timescale providing both temporally and spatially precise data. […] The CCTE_Shafer_MEA_dev assay uses primary cultures of rat cortical neurons. Recordings are made on days post-plating 5, 7, 9 and 12. As these cultures mature over time, neural networks develop functional activity and form cohesive networks in which electrical activity can be highly coordinated. CCTE_Shafer_MEA_dev_interburst_interval_mean is 1 of 19 assay components of the CCTE_Shafer_MEA_dev assay. It measures the average time interval between consecutive single-electrode bursts (temporally-clustered groups of action potential firing) during a recording in a microelectrode array (MEA) using Axion Biosystems Maestro 768 channel amplifier with the AxIS adaptive spike detector. The mean inter-burst interval is averaged across the actively bursting electrodes to report a well-mean value. To collapse across multiple recordings made on days post-plating 5, 7, 9 and 12, the trapezoidal area-under-the-curve of the component is calculated.Data from the assay component CCTE_Shafer_MEA_dev_interburst_interval_mean was analyzed into 1 assay endpoint. This assay endpoint, CCTE_Shafer_MEA_dev_interburst_interval_mean, was analyzed in the negative analysis fitting direction relative to DMSO as the negative control and baseline of activity. Using a type of functional reporter, gain or loss-of-signal activity can be used to understand electrical activity.
On the day prior to culture, each well was coated thoroughly with 150 uL of 0.05% polyethyleneimine (PEI, Sigma Cat P3143) in 50 mM HEPES (Sigma Cat H7523) at a pH of 8. The plate was incubated at 37C for one hour. PEI was rinsed out with 500 uL of sterile water three times. Plates were stored at 4C until the day of culture. This culture was plated at a seeding density of 1.5 x 10^5 cells/well on a 48-well MEA plate, prepared as described above. Cells were administered via a 25 uL media/laminin ([…]; Sigma Cat L2020-1MG) drop directly onto the microelectrode array, as adding the cells with the laminin results in better attachment than pre-coating with laminin. After 2 hours, an additional 475 uL of cortical media was added and the cells returned to the incubator. Exposure starts at day 0 of plating and is continued over twelve days of network development until the experiment is terminated. Cells are fed with fresh medium on DIV 5 and 9, following the recordings on those days. The entire volume of media in the well is exchanged and any vehicle or compound treatment is renewed. Complete details are found in OP-NHEERL/ISTD/SBB/TJS/2015-03-r0 (available on request, email shafer.tim@epa.gov). Measurement of the electrical activity is non-invasive, and recordings can be made from the same plate over multiple different days of the culture. In cortical neurons, this allows for the measurement of extracellular action potentials over the period during which networks form in the MEA plate.
As to `NC(N)=Nc1nc(CSCCC(N)=NS(N)(=O)=O)cs1`, the call was inactive.

As for `c1cc2ccc3ccc4ccc5cccc6c(c1)c2c3c4c56`, the call was inactive.

What is called AC50 is the concentration at which the activity in the assay is half-maximal. As to `COc1ccc2cc3[n+](cc2c1OC)CCc1cc2c(cc1-3)OCO2`, the AC50 was 0.287 µM (active).

Take `CC[C@H](C)C(=O)O[C@H]1CCC=C2C=C[C@H](C)[C@H](CC[C@@H]3C[C@@H](O)CC(=O)O3)[C@H]21`: the AC50 is 3.03 µM (active) and 2.52 µM (active).

In the case of `C[C@@H]1C[C@H]2[C@@H]3CCC4=CC(=O)C=C[C@]4(C)[C@@]3(F)[C@@H](O)C[C@]2(C)[C@@]1(O)C(=O)CO`, the compound was classed as inactive.

As to `CNCCC(Oc1ccc(C(F)(F)F)cc1)c1ccccc1` (stereo not given), the AC50 is 4.18 µM (active).

Turning to `c1ccc2cc3c4ccccc4c4ccccc4c3cc2c1`, the result was inactive.

For the compound `CN(C)C(=O)C(CCN1CCC(O)(c2ccc(Cl)cc2)CC1)(c1ccccc1)c1ccccc1`, the AC50 is 581 nM (active) and 249 nM (active) and 2.56 µM (active).

As for `CC(C)(C)NCC(O)c1cc(O)cc(O)c1` (stereo not given), the compound was classed as inactive.

Regarding `Cc1c(O)cccc1C(=O)N[C@@H](CSc1ccccc1)[C@H](O)CN1C[C@H]2CCCC[C@H]2C[C@H]1C(=O)NC(C)(C)C`, the AC50 is 1.51 µM (active).

In the case of `C[C@H](CS)C(=O)N1CCC[C@H]1C(=O)O`, the compound was classed as inactive.

In the case of `CC1(C)S[C@@H]2[C@H](NC(=O)[C@H](N)c3ccccc3)C(=O)N2[C@H]1C(=O)O`, the result was inactive.

Consider `CN(C)CCC(c1ccc(Cl)cc1)c1ccccn1` (stereo not given), for which the compound was called inactive.

As for `[Cl-].[Cl-].[NH2-].[NH2-].[Pt+4]`, the outcome was inactive.

Consider `CC1(C)S[C@@H]2[C@H](NC(=O)[C@H](N)c3ccc(O)cc3)C(=O)N2[C@H]1C(=O)O`, for which the compound was classed as inactive.
